Screens (PubChem)
The list is not random: actives were taken first. Their share in the collection is about 5.4%.
CSC inhib = cancer stem cell inhibition | AID 2717 | cancer stem cell-like cells viability, luminescence | actives 1.1% (n = 300,000) | inhibition, % at 7.5 µM; in the data active = inhibition above about 75%; inconclusive = no clear call, values can overlap the other calls; tested in HMLE shEcad cells
Beta cell apopt = beta cell apoptosis inhibition; actives 0.8% (n = 300,000); protection from apoptosis, % (concentration not given with the values); AID 435005; INS-1E cytokine-induced death, ATP luminescence, 48 h; percent of positive-control rescue, neutral wells zero;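 active = Every replicate reaches about 75%, or at least half do and their mean reaches it too, limit read from the data; inconclusive = At least half of replicates reach the limit but their mean does not; inactive = Under half of replicates reach the limit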;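 also: higher means more ATP so stronger rescue from cytokine killing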
SKKanGAS inh = inhibitors of SKKanGAS S. pyogenes growth in kanamycin (SK-promoter or general growth effect). BacTiter-Glo, 6 h. inhibition, % at 7.5 µM. actives 1.3% (n = 300,000). AID 1662;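 active = mean replicate score, as percent of positive control median, at least 50; inconclusive = mean below 50 but one replicate at or above 50; inactive = mean and every replicate below 50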;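 also: strain carries kanamycin resistance gene driven by streptokinase promoter and grows in 40 µg/ml kanamycin; loss of luminescence reflects streptokinase promoter inhibition or plain growth inhibition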
Mdm2 MdmX PPI = disrupts the human Mdm2-MdmX interaction; O15151+Q00987; SaOS-2 split-luciferase Mdm2/MdmX complementation, luminescence; AID 485346; actives 3% (n = 330,000); inhibition, % at 8 µM;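 active = inhibition of at least 50% at 8 µM in the primary screen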
Calb FLC = affects C. albicans growth with fluconazole | C. albicans CaCi-2 (fluconazole-resistant clinical isolate) + fluconazole, Alamar Blue growth, 48 h | actives 0.57% (n = 300,000) | growth inhibition, % (test concentration not listed);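 active = growth inhibition above about 58% in most replicates, limit read from the data, passing the limit was not always enough; inconclusive = exactly half the replicates above a set limit; inactive = most replicates below a set limit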;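 also: all wells also contain fluconazole at 8 µg/ml as a sub-toxic cotreatment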
MPTP inh = inhibitors of mitochondrial permeability transition pore. actives 1.4% (n = 360,000). inhibition, % at 10 µM. isolated mouse mitochondria, Ca2+ swelling absorbance, 30 min. AID 602449;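 active = inhibition of 50% or more, scaled per plate between neutral and stimulator controls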
MPTP counter = membrane potential counter-screen of mitochondrial pore inhibitors; shares compounds with MPTP inh; isolated mitochondria, Rhodamine 123 fluorescence; inhibition, % at 10 µM; actives 78% (n = 5,000); AID 624504; in the data active = inhibition above about 22%
MPTP abs DR = dose response confirmation of mitochondrial permeability transition pore inhibitors | shares compounds with MPTP inh | isolated mitochondria swelling, absorbance | IC50, µM | actives 58% (n = 780); in the data active = IC50 below about 20 µM
MPTP counter DR = active in counter-screen for permeability transition pore inhibitors. shares compounds with MPTP inh. isolated mitochondria counterscreen, fluorescence read-out. IC50, µM. actives 49% (n = 780). AID 651564; in the data active = IC50 below about 80 µM
Each line names hits and unclear results; the compound was inactive in the other large screens (follow-up assays come after a bar, where shown).

CCc1ccc(OCC(=O)NC(NC(=S)Nc2ccccc2OC)C(Cl)(Cl)Cl)cc1 (configuration not stated)	MPTP inh 92.2 | MPTP counter 89.1
Cc1cc(/C(N)=N/OC(=O)Nc2ccc(Cl)cc2)no1	MPTP inh 57 | MPTP counter 82
CSC1=C(C#N)C(CC(C)C)C(C(C)=O)=C(C)N1 (configuration not stated)	none
CCN(CC)CCN(C(=O)c1cc2ccccc2cc1OC)c1nc2ccc(F)cc2s1	none
N#Cc1cc2[nH]c3ccccc3c2[n+](-c2ccc([N+](=O)[O-])cc2)c1N	none
COc1ccc(C(=O)Nc2cnn(Cc3ccc(Cl)cc3)c2)cc1OC	none
O=C(COc1ccc(Cl)cc1Cl)Nc1ccccc1NS(=O)(=O)c1cccs1	MPTP inh 65.9 | MPTP counter 78.9
COc1ccc(-c2nn(-c3ccccc3)cc2CO)cc1	none
O=C(O)c1ccc(N2CC3CC(C2)c2cccc(=O)n2C3)c(NC(=S)Nc2ccc(Br)cc2)c1 (configuration not stated)	MPTP inh 89 | MPTP counter 93
O=S(=O)(Nc1ccncc1)c1ccc(Cl)c(Cl)c1	none
C#CCOCCOCCOCCNc1nc(N2CCN(C(=O)[C@H](CCCN=C(N)N)n3cc(C(N)[C@@H](C)CC)nn3)CC2)nc(N2CCN(C(=O)[C@H](CCCCN)n3cc([C@@H](N)[C@H](C)CC)nn3)CC2)n1 (some centres not stated)	MPTP inh 100.6 (no result: SKKanGAS inh, Calb FLC) | MPTP counter inactive | MPTP abs DR 1.47 | MPTP counter DR inactive
CCN(CC)c1ccc2c(C)c(Cl)c(=O)oc2c1	none
Cc1ccc(NC(=S)NCCSc2ccc(Cl)cc2)c(C)c1	MPTP inh 81.4 | MPTP counter 87.3
O=C(COC(=O)CCNS(=O)(=O)c1cccc(C(F)(F)F)c1)NC(=O)NC1CCCCC1	MPTP inh 61.0 | MPTP counter inactive | MPTP abs DR 18 | MPTP counter DR 23.4
Cc1cccc(NC(=S)NCCSc2ccc(Cl)cc2)c1	MPTP inh 98.4 | MPTP counter 84.9
Fc1ccc(NC(=S)NCCc2ccc(Cl)cc2)cc1	MPTP inh 89.3 | MPTP counter 89.9
Cc1sc(NC(=O)Cc2ccc3c(c2)OCO3)nc1-c1ccc2c(c1)CCN2C(=O)c1ccc(F)cc1	none
Cc1cccc(N=Cc2[nH]c3ccc(Br)c(Cl)c3c2O)c1	MPTP inh 96.6 (no result: SKKanGAS inh, Mdm2 MdmX PPI, Calb FLC) | MPTP counter inactive | MPTP abs DR 7.91 | MPTP counter DR <2.5
COc1ccc2c(c1OC)C(=O)N(c1cccc(C(F)(F)F)c1)C2	none
CC(OC(=O)CCc1nc2ccccc2c(=O)[nH]1)C(=O)c1ccc(C(C)(C)C)cc1 (configuration not stated)	MPTP inh 95.5 | MPTP counter 85.9
Nc1c2c(=O)oc(-c3ccccc3)cc2nn1-c1ccccc1	none
Cc1ccc(S(=O)(=O)NNC(=O)c2ccoc2C)cc1	none
O=[N+]([O-])c1ccc2nc(-c3ccc(Cl)cc3)n(OCc3ccccc3)c2c1	MPTP inh 89 | MPTP counter 94
CCC(CO)Oc1cc(NCc2ccccc2)c2ncn(C(C)C)c2c1 (configuration not stated)	none (no result: CSC inhib, SKKanGAS inh, Calb FLC)
Cc1cc(OCC(=O)Nc2cccc(S(=O)(=O)NC3=NCCCCC3)c2)ccc1Cl	MPTP inh 86.9 | MPTP counter 86.5
COc1ccc(NC(=O)COC(=O)c2c3c(nc4ccccc24)CCCC3)cc1	none
Cn1nc(CC(=O)Nc2ccc(N3CCN(C(=O)OC(C)(C)C)CC3)cc2)c2ccccc2c1=O	MPTP inh 101 | MPTP counter 74
COc1ccc(CCNC(=O)NCCc2c[nH]c3ccccc23)cc1OC	none
Cc1ccc(-c2nsc(SCC(=O)Nc3ccc4c(c3)OCO4)n2)cc1	MPTP inh 95.5 | MPTP counter 88.6
CCC12C(=O)C(CC)(C(c3ccccc3)=C1c1ccccc1)[C@@H]1C(=O)N(c3ccc(C)cc3)C(=O)C12 (some centres not stated)	none
